# A number with no mark means an inactive call. Inconclusive results are not listed. A call without a number means that no potency is given here. Calls of active or inactive are those of the source. Unless noted, calls come from the whole dose curve; as a rule, active = well fitted curve in the direction sought with a large enough effect; inconclusive = small, poorly fitted or top-dose-only effect, or another doubt; inactive = no such curve, though single readings can be large; an effect the other way counts as inactive or inconclusive.
# What was measured:
# [1] = target: Rap guanine nucleotide exchange factor 3 (Homo sapiens) (UniProt O95398); experiment: Confirmatory qHTS for antagonist of cAMP-regulated guanine nucleotide exchange factor 3 (EPAC1) (AID 1645880); settings: EPAC1 Rap1B-BODIPY-GDP exchange, fluorescence; activity, negative = inhibition: at 115 µM (top of the series); note: nearly all actives have a fitted effect of over 55% in size; note: potency is the fitted concentration of half-maximal effect
# Procedure, shortened: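 Nucleotide exchange uses 100 nM EPAC1, 250 nM RAP1B-BODIPY-GDP and 50 uM GDP, with compounds in a concentration-titration series. After 5 min at room temperature, fluorescence (480 nm ex/540 nm em) is read every 5 min for 30 min. Data are normalized to control ATA and DMSO.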
# [2] = target: Rap guanine nucleotide exchange factor 3 (Homo sapiens) (UniProt O95398); experiment: Confirmatory qHTS for agonist of cAMP-regulated guanine nucleotide exchange factor 3 (EPAC1) (AID 1645881); note: nearly all actives have a fitted effect of over 75% in size; note: potency is the fitted concentration of half-maximal effect;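 for activation: EPAC1 catalysed release of BODIPY-GDP from Rap1B seen as fluorescence loss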
# [3] = target: Rap guanine nucleotide exchange factor 4 (Homo sapiens) (UniProt Q8WZA2); experiment: Confirmatory qHTS for antagonist of cAMP-regulated guanine nucleotide exchange factor 4 (EPAC2) (AID 1645885); note: nearly all actives have a fitted effect of over 25% in size; note: potency is the fitted concentration of half-maximal effect
# [4] = target: Rap guanine nucleotide exchange factor 3 (Homo sapiens) (UniProt O95398); experiment: Counterscreen qHTS for antagonist of cAMP-regulated guanine nucleotide exchange factor 3 (EPAC1) (AID 1645888);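 note: fluorescence loss as bound BODIPY-GDP is released from Rap1B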
# Procedure, shortened: (§1)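 Rap1B-BODIPY-GDP 250 nM + GDP 50 uM; cpds 7-pt, final 9.74 nM–152 uM (activator mode) or from 7.32 nM upwards (inhibitor mode); RT; FI 480/540 nm at 5 and 30 min, then ± cAMP, reread.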
# [5] = target: Rap guanine nucleotide exchange factor 3 (Homo sapiens) (UniProt O95398); experiment: Counterscreen qHTS for agonist of cAMP-regulated guanine nucleotide exchange factor 3 (EPAC1) (AID 1645889); note: nearly all actives have a fitted effect of over 40% in size; note: potency is the fitted concentration of half-maximal effect
# Procedure, shortened: as §1
# [6] = target: Tumor susceptibility gene 101 protein (Homo sapiens) (UniProt Q99816); experiment: qHTS Assay for Iinhibitors of HIV-1 Budding by Blocking the Interaction of PTAP/TSG101: Hit Validation (AID 651600); note: nearly all actives have a fitted effect of over 70% in size; note: potency is the fitted concentration of half-maximal effect
# Procedure, shortened: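 Fluorescence polarization binding assay: Tsg101 binding domain (10 uM) mixed with compounds and FITC-labeled PTAP peptide (50 nM) in HEPES pH 7.5, 0.15 M NaCl, 0.01% Tween 20, EDTA, TCEP; 20 min at r.t.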
# [7] = target: Lysosomal acid glucosylceramidase (Homo sapiens) (UniProt P04062); experiment: Glucocerebrosidase-p2 (AID 348; in the data active = potency below about 10 µM; note: potency is the fitted concentration of half-maximal effect); settings: purified GBA, blue fluorogenic substrate, 40 min
# Procedure, shortened: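 Compounds titrated from 0.6 nM upwards against 0.2 nM enzyme in pH 5.9 citric acid/KH2PO4, taurocholate, tween-20; blue fluorogenic substrate 80 uM, 40 min room temperature, stopped and read Ex 365/Em 440 for AC50.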
# [8] = AP1 Signaling Pathway (AID 357; active = well fitted curve in either direction with a large enough effect, not every such curve was filed as active;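 note: ME-180 reporter cells stimulated with EGF at its EC50 level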); settings: ME-180 AP-1-bla reporter, EGF-induced, beta-lactamase ratio, 5 h; at 7.69 µM (top of the series) unless noted
# Procedure, shortened: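 AP-1-bla ME-180 cells, Opti-MEM + 0.5% dialyzed FBS, plated overnight 37 °C. Cpd titration + EC50 EGF, 5 h 37 °C. CCF4 2.5 h RT; ex 405, em 460/530 ratio → %activity, AC50.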
# [9] = target: Cytochrome P450 1A2 (Homo sapiens) (UniProt P05177); experiment: p450-cyp1a2 (AID 410; calls by dose curve; note: potency is the fitted concentration of half-maximal effect)
# Procedure, shortened: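 Inhibition was calculated relative to 57 uM furafylline (full inhibition). The reaction used human CYP1A2 at 20nM with Luciferin-ME at its Km, 100uM, driven by an NADPH-regenerating system for 60 min at room temperature.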
# [10] = NFAT Signaling Pathway (AID 444; active = well fitted curve in either direction with a large enough effect, not every such curve was filed as active;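 note: carbachol stimulus at about its EC50 of 1 µM final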); settings: Jurkat NFAT-bla M1, carbachol, beta-lactamase ratio, 5 h; at 7.69 µM (top of the series) unless noted
# Procedure, shortened: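 Read-out: CCF4 FRET ratio (460 nm/530 nm) after 1 h RT dye loading, used for %activity and AC50 from titration series. Cells: Jurkat NFAT-β-lactamase/M1 line, treated with compound plus 1 uM carbachol for 5 h, 37 °C.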
# [11] = Stat Signaling Pathway (AID 446; active = well fitted curve in either direction with a large enough effect, not every such curve was filed as active;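 note: ME-180 cervical cancer cells given 40 pM IL-6 alongside compound; SIE-controlled beta-lactamase reporter measured as 460/530 nm FRET emission ratio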)
# Procedure, shortened: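 Reporter line: ME-180 cervical carcinoma, SIE-beta-lactamase. Treatment: compound with 40 pM IL-6, 5 hrs, 37 C, in low-serum OPTI-MEM with 10 mM HEPES pH 7.3. Detection: 460/530 nm fluorescence.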
# [12] = target: Glucocorticoid receptor (Homo sapiens) (UniProt P04150); experiment: GR-GFP Redistribution (AID 450;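 active = compounds whose dose series gives a full or clear partial fitted curve of increased nuclear translocation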; note: potency is the fitted concentration of half-maximal effect); settings: U2OS GR-GFP nuclear translocation, laser cytometry, 2 h
# [13] = target: Mitogen-activated protein kinase 10 (Mus musculus) (UniProt Q61831); experiment: JNK3 AlphaScreen Assay (AID 530; active = well fitted curve in either direction with a large enough effect, not every such curve was filed as active;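 note: kinase came from lysate of stimulated human HepG2 cells; signal reports phosphorylation of biotinylated GST-cJun 1-79 at Ser73 with 10 µM ATP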)
# Procedure, shortened: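 Room-temperature AlphaScreen kinase assay; pre-activated HepG2 lysate as JNK3 source, biotin-GST-cJun(1-79) substrate, 10 uM ATP, compound 15 min preincubation.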
# [14] = target: 3',5'-cyclic-AMP phosphodiesterase 4B (Homo sapiens) (UniProt Q07343); experiment: qHTS Assay for Inhibitors of PDE-IV (AID 607; active = well fitted activation curve with a large enough effect in the main read-out, with a control signal flat, not every such curve was filed as active)
# Procedure, shortened: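 Cell-based read-out of cAMP via a modified cyclic nucleotide-gated channel and membrane potential dye (535/590 nm) in HEK293 cells expressing PDE4 endogenously. Compounds tested up to 22.9 uM final; 100 uM RO 20-1724 reference.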
# [15] = target: Cytochrome P450 2C9 (Homo sapiens) (UniProt P11712); experiment: qHTS Assay for Inhibitors and Substrates of Cytochrome P450 2C9 (AID 883); note: potency is the fitted concentration of half-maximal effect; nearly all actives have a fitted effect of over 60% in size
# Procedure, shortened: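 Turnover of Luciferin-H (100uM, KM) by 10nM human CYP2C9 was measured over 60 min at 37C with NADPH regeneration; inhibitors and some substrates reduce luminescence. Data normalized to sulphaphenazole 57uM.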
# [16] = target: Cytochrome P450 3A4 (Homo sapiens) (UniProt P08684); experiment: qHTS Assay for Inhibitors and Substrates of Cytochrome P450 3A4 (AID 884); note: potency is the fitted concentration of half-maximal effect; nearly all actives have a fitted effect of over 50% in size
# Procedure, shortened: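 20 nM human CYP3A4 with 25 uM Luciferin-PPXE (at KM) in 200 mM KPO4, preincubated 10 min with compound; NADPH regeneration started a 60 min RT reaction. Luciferin detected by luminescence, normalized to 57 uM ketoconazole as full inhibition.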
# [17] = target: Cytochrome P450 3A4 (Homo sapiens) (UniProt P08684); experiment: qHTS Assay for Activators of Cytochrome P450 3A4 (AID 885); note: nearly all actives have a fitted effect of over 65% in size
# Procedure, shortened: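 Signal was normalized against complete inhibition by 57 uM ketoconazole. The reaction used 20nM CYP3A4 with 25uM Luciferin-PPXE, 10-min compound preincubation and a 60-min NADPH-supported step at RT.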
# [18] = target: Cytochrome P450 2D6 (Homo sapiens) (UniProt P10635); experiment: qHTS Assay for Inhibitors and Substrates of Cytochrome P450 2D6 (AID 891); note: potency is the fitted concentration of half-maximal effect; nearly all actives have a fitted effect of over 60% in size
# Procedure, shortened: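 Human CYP2D6 (5 nM) with 30 uM Luciferin-ME EGE (at Km) in 100 mM KPO4, compound preincubated 10 min, then NADPH regeneration system for 60 min at room temperature. Luciferin read by luminescence; normalized to 1.43 uM quinidine.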
# [19] = target: Cytochrome P450 2C19 (Homo sapiens) (UniProt P33261); experiment: qHTS Assay for Inhibitors and Substrates of Cytochrome P450 2C19 (AID 899); note: potency is the fitted concentration of half-maximal effect; nearly all actives have a fitted effect of over 60% in size
# Procedure, shortened: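 Reactions contain 5nM enzyme, 10uM Luciferin-H EGE (KM) and 50mM KPO4; compound preincubates 10 min at 37C, NADPH regeneration starts turnover for 60 min. Luminescence after detection reagent gives activity.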
# [20] = target: Dual specificity protein kinase CLK4 (Homo sapiens) (UniProt Q9HAZ1); experiment: qHTS Assay for Inhibitors of CDC-like Kinase 4 (Kinase-Glo Assay) (AID 1770); note: potency is the fitted concentration of half-maximal effect; nearly all actives have a fitted effect of over 65% in size
# Procedure, shortened: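 25 nM Clk4 with 100 uM RS repeat peptide and 1 uM ATP (final) in Tris pH7.5, 10 mM MgCl2, 4.5 h at room temperature. Remaining ATP measured by Kinase-Glo luciferase luminescence.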
# [21] = target: Dual specificity protein kinase CLK4 (Homo sapiens) (UniProt Q9HAZ1); experiment: qHTS Assay for Inhibitors of CDC-like Kinase 4 (ADP-FP Assay) (AID 1795); note: potency is the fitted concentration of half-maximal effect; nearly all actives have a fitted effect of over 60% in size
# Procedure, shortened: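 Recombinant Clk4 (6.25 nM) phosphorylated 100 uM RS repeat peptide with 1 uM ATP in 25 mM Tris pH 7.5, 10 mM MgCl2, 0.5 mM EGTA, 2.5 mM DTT, 0.01% Triton X-100 for 1 h. ADP was detected by Transcreener ADP2 competitive fluorescence polarization after 30 min at room temperature.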
# [22] = target: Ubiquitin carboxyl-terminal hydrolase 1 (Homo sapiens) (UniProt O94782); experiment: Inhibitors of USP1/UAF1: Pilot qHTS (AID 504865);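 note: rhodamine fluorescence freed from ubiquitin-rhodamine substrate followed over time; top concentration of the series differs between compounds; nearly all actives have a fitted effect of over 35% in size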
# Procedure, shortened: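 USP1/UAF1 complex at 1 nM preincubated 15 min at room temperature with compound, then Ub-Rho substrate added at 150 nM final. Fluorescence (480/540 nm) read kinetically in 50 mM HEPES pH 7.8, 0.5 mM EDTA, 1 mM TCEP, 0.1 mg/ml BSA, 0.01% Tween-20.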
# Rap guanine nucleotide exchange factor 3 (Homo sapiens), sequence (O95398 whole entry, looked up): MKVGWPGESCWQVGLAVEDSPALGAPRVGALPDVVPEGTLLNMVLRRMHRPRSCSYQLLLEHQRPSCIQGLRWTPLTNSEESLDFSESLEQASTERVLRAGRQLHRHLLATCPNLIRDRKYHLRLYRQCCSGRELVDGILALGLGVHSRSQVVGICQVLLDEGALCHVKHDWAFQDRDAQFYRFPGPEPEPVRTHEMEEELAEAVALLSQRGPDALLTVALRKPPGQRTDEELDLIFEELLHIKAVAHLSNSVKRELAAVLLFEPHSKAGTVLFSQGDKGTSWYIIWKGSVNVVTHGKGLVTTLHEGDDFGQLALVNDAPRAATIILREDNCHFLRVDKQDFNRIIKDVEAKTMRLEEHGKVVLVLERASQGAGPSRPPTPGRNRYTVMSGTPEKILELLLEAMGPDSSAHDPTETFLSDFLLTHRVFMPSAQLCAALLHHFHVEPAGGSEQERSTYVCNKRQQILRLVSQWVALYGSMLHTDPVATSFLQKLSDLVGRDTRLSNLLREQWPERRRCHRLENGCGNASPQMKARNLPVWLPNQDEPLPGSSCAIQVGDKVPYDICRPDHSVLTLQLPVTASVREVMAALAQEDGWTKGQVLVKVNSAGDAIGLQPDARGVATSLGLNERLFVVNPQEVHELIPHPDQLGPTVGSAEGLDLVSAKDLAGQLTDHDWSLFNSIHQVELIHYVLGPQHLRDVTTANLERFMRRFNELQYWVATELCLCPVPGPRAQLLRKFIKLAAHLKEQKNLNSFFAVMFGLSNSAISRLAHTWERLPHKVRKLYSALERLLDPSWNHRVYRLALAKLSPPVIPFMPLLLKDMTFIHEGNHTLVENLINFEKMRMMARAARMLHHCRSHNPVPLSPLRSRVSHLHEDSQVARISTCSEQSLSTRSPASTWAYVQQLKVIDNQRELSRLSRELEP
# Tumor susceptibility gene 101 protein (Homo sapiens), sequence (Q99816 whole entry, looked up, the tested form may be a part): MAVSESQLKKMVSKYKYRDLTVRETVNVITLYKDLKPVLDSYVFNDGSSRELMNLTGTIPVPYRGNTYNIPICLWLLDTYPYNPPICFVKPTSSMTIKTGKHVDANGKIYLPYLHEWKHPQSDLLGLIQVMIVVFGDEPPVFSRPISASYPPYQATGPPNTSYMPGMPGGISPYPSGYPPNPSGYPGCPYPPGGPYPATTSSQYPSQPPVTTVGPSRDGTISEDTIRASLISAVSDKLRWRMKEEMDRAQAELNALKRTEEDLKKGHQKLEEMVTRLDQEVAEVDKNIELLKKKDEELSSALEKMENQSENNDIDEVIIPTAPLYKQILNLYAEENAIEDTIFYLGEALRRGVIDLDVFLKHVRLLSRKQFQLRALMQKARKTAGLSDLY
# Rap guanine nucleotide exchange factor 4 (Homo sapiens), sequence (Q8WZA2 whole entry, looked up): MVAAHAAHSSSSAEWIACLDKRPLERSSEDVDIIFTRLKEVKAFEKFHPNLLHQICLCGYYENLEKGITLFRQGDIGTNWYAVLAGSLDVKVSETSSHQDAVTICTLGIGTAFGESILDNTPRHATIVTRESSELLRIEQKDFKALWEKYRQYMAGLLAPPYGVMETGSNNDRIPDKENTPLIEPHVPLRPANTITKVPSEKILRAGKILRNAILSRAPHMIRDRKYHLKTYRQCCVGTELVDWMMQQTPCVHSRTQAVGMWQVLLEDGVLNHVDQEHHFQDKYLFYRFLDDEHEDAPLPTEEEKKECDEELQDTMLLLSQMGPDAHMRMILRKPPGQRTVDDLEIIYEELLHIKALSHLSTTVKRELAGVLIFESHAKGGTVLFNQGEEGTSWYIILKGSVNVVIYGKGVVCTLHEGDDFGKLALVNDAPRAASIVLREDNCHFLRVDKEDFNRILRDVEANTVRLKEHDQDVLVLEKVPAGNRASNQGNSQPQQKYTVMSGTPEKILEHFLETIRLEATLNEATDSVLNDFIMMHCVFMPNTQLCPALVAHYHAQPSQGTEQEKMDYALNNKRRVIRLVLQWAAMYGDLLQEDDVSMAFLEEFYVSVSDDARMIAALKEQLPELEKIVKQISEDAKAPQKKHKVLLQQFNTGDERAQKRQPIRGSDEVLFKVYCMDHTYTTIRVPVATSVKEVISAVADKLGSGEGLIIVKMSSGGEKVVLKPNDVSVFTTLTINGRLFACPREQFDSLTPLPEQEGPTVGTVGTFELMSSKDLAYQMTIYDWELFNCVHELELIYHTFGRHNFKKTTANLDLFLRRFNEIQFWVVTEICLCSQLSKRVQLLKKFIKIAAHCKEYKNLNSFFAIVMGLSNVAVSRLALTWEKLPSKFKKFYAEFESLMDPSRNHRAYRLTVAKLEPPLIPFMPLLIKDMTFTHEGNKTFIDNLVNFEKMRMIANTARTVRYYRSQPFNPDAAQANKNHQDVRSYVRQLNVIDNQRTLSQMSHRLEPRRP
# Dual specificity protein kinase CLK4 (Homo sapiens), sequence (Q9HAZ1 whole entry, looked up): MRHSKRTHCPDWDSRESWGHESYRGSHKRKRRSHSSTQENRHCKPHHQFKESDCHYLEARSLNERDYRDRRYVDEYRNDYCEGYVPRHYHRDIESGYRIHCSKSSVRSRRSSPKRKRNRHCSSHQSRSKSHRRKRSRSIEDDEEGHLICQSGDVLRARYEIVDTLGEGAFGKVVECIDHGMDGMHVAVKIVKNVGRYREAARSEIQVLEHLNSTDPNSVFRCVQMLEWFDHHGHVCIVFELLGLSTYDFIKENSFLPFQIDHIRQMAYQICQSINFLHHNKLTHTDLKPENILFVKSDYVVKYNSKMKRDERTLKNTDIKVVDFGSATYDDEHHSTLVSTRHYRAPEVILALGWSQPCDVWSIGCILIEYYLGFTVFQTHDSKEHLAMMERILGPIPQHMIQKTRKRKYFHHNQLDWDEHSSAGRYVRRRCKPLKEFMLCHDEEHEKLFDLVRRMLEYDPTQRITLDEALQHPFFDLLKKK
# Cytochrome P450 3A4 (Homo sapiens), sequence (P08684 whole entry, looked up): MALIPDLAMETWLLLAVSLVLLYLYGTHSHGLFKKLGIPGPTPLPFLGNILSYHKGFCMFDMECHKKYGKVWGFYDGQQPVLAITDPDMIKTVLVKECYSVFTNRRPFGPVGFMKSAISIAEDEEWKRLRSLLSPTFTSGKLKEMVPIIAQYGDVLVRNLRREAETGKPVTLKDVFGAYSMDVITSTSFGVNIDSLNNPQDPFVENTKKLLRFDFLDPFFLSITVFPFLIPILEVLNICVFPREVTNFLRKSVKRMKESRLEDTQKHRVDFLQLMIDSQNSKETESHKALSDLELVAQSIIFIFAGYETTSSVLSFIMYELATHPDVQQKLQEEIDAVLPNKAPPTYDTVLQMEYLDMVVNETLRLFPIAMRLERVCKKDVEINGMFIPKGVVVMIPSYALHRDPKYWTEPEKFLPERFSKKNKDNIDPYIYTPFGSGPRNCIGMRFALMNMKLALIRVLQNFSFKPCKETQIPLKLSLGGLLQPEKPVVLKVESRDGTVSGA
# Ubiquitin carboxyl-terminal hydrolase 1 (Homo sapiens), sequence (O94782 whole entry, looked up): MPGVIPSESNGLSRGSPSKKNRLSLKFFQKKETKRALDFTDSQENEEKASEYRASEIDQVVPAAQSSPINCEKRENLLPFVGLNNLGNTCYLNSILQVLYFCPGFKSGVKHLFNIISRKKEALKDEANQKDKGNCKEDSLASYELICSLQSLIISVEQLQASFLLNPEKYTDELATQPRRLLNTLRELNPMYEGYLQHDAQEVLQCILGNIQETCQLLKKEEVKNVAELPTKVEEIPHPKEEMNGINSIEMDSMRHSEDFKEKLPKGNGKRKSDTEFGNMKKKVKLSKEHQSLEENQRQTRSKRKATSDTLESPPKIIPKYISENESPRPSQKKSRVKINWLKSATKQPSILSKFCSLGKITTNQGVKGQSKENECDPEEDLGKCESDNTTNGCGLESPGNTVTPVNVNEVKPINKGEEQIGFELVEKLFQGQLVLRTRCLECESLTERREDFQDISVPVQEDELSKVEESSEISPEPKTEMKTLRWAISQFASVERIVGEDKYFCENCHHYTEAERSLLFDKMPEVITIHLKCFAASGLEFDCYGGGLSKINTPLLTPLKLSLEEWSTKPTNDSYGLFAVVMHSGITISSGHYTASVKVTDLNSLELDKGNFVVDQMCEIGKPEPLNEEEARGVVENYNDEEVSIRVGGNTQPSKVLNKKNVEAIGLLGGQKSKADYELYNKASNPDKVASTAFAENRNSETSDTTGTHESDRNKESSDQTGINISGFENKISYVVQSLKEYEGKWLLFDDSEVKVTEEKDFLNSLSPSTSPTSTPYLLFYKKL
# Lysosomal acid glucosylceramidase (Homo sapiens), sequence (P04062 whole entry, looked up): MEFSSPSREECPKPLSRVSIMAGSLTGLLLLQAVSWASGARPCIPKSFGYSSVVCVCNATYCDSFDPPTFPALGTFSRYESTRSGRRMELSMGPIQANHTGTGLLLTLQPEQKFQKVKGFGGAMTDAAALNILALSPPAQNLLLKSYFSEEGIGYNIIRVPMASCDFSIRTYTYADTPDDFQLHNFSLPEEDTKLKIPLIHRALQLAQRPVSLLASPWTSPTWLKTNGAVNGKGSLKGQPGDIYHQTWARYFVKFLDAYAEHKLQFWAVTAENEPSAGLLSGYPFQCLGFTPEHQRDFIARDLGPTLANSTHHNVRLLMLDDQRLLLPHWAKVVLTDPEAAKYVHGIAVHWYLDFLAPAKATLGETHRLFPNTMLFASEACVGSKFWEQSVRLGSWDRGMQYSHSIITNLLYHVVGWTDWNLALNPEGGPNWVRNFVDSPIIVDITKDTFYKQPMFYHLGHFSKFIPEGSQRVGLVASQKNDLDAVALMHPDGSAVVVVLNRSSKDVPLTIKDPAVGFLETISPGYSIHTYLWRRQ
smiles,measurement,setting,value
CCOc1ccc(-c2cccc(NC(=O)c3ccco3)c2)nn1,Potency,[1],inactive
same,Potency,[2],inactive
same,Potency,[3],84.9 µM (active)
same,Potency,[4],inactive
same,Potency,[5],inactive
CCc1ccc[n+](-c2[nH]c(=O)sc2/C=N/NC([S-])=Nc2ccccc2)c1,Potency,[6],14.6 µM (active)
same,Potency,[1],inactive
same,Potency,[2],inactive
same,Potency,[3],inactive
same,Potency,[4],inactive
same,Potency,[5],50.1 µM (active)
CCN(CC)c1ccc(/C=c2\sc3nc4ccccc4n3c2=O)c(O)c1,Potency,[6],inactive
same,Potency,[1],inactive
same,Potency,[2],inactive
same,Potency,[3],inactive
same,Potency,[4],inactive
same,Potency,[5],56.2 µM (active)
COCCN(CCOC)Cc1cc(=O)oc2cc(OC)c(Cl)cc12,Potency,[1],inactive
same,Potency,[2],inactive
same,"activity change, negative = inhibition",[4],-10.8% [at 30.8 µM]
Nc1cccc2c(O)cc(S(=O)(=O)O)cc12,Potency,[6],18.3 µM (active)
same,Potency,[1],13.5 µM (active)
same,Potency,[2],50.1 µM (active)
same,Potency,[3],0.757 µM (active)
same,Potency,[4],inactive
same,Potency,[5],79.4 µM (active)
COc1ccc(/C=C/C(=O)c2ccc(Cl)cc2)c(OC)c1,Potency,[1],inactive
same,Potency,[2],inactive
same,Potency,[4],inactive
COc1ccccc1NC(=O)Cc1ccc(-c2ccccc2)cc1,Potency,[1],inactive
same,Potency,[2],inactive
same,Potency,[3],inactive
same,Potency,[5],inactive
O=C(O)c1ccccc1-c1ccc(/C=C/c2cc(C(F)(F)F)[nH]c(=O)n2)o1,Potency,[6],inactive
same,Potency,[1],inactive
same,Potency,[2],89.1 µM (active)
same,Potency,[3],inactive
same,"activity change, negative = inhibition",[4],309% [at 30.8 µM]
CCn1nc(C)c(C(=O)Nc2cc(Oc3ccc(Cl)cc3)cc([N+](=O)[O-])c2)c1C,Potency,[1],inactive
same,Potency,[2],inactive
same,Potency,[3],inactive
same,Potency,[4],inactive
same,Potency,[5],inactive
Cc1ccc([N+](=O)[O-])cc1NC(=O)CN(C1CCCCC1)S(=O)(=O)c1ccc(Cl)cc1,Potency,[1],inactive
same,Potency,[2],inactive
same,Potency,[3],8.49 µM (active)
same,Potency,[4],inactive
same,Potency,[5],inactive
COC(=O)c1c(NC(=O)c2ccc(S(=O)(=O)N3CCCCC3C)cc2)sc2c1CCN(C(C)C)C2 (configuration not stated),Potency,[1],inactive
same,Potency,[2],112 µM (active)
same,Potency,[3],inactive
same,Potency,[4],inactive
same,Potency,[5],79.4 µM (active)
COc1ccc2[nH]cc(CCNc3ncncc3-c3ccccc3Cl)c2c1,Potency,[7],> 11.4 µM
same,"activity change, negative = inhibition",[8],-12.3%
same,Potency,[9],0.631 µM (active)
same,"activity change, negative = inhibition",[10],-11.6%
same,outcome,[11],inactive
same,Potency,[12],> 46 µM
same,Potency,[13],inactive
same,Potency,[14],inactive
same,Potency,[15],0.199 µM (active)
same,Potency,[16],0.398 µM (active)
same,outcome,[17],inactive
same,Potency,[18],0.631 µM (active)
same,Potency,[19],0.0631 µM (active)
same,Potency,[20],12.6 µM (active)
same,Potency,[21],12.6 µM (active)
same,Potency,[22],inactive
same,Potency,[1],inactive
same,Potency,[2],inactive
same,Potency,[3],inactive

# — PubChem BioAssay (NCATS)
